In the library only some 5.3% were active in any assay of this set; here they are far more common.
ALOX15B inhib = 15-hLO-2 (ALOX15B) enzyme inhibition; O15296; purified 15hLO-2, xylenol orange hydroperoxide absorbance; Potency, µM (series often up to 57.1 µM), for inactives: at the highest dose activity change, negative = inhibition, most hits filed as inhibitors; 0.56% of 110,000 active; AID 881; note: potency is the fitted concentration of half-maximal effect; nearly all actives have a fitted effect of over 60% in size
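Screening format was qHTS against 50 nM purified 15hLO-2 in Hepes pH 7.5 with detergent. Activity follows hydroperoxide formation from 45 uM arachidonic acid, measured as 573:405 nm absorbance ratio of the ferric-xylenol orange complex.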
PNC inhibitor = blocks assembly of the perinucleolar compartment | 3.1% of 140,000 active | activity change (PNC), negative = inhibition, % at 10 µM | PC3M PTB-GFP, PNC prevalence imaging, 16 h; stronger effect = lower value;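 active = readout at or below -70, meaning at least 70% loss of cells showing the perinucleolar compartment, a nuclear body marking cancer cells; inconclusive = readout between -30 and a set limit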;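 note: plate controls were DMSO wells for no effect and camptothecin positive control wells for full effect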
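Read-out is percentage of cells bearing a perinucleolar compartment, from automated 20x imaging of fixed, Hoechst-stained PC3M PTB-GFP cells. Cells were seeded 4 h, then exposed 16 h to compound (23 nl of library stock) in duplicate plates.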
IMPase cell inh = IMPase inhibition in cells | CHO-M1 cells, IP1 accumulation, HTRF TR-FRET ratio | inhibition (IP1 accumulation), % at 46.1 µM | 120,000 tested, under 10 active; active = well fitted curve in the direction sought with a large enough effect in the signal ratio, not every such curve was filed as active; inconclusive = small, poorly fitted or top-dose-only effect, or a change in a side signal; inactive = no such curve, though single readings can be large or run the other way; the % refers to the signal ratio;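 note: cells stimulated with carbachol in lithium chloride buffer; plate controls were DMSO basal wells for no effect and reference inhibitor wells for full effect; higher means more IMPase inhibition seen as more IP1 and lower FRET ratio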
Target sequence (P97697 whole entry, looked up): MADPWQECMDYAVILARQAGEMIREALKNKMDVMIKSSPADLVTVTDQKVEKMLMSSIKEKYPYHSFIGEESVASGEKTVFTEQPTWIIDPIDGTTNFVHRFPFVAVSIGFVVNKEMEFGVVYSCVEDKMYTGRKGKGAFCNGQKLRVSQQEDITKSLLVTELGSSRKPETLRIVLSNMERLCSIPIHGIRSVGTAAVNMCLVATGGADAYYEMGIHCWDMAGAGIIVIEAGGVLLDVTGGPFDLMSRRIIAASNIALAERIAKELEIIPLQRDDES
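Seeded CHO-M1 cells were dosed with compound at up to 46 uM, stimulated with carbachol for 30 min, then lysed in IP-One detection reagents. Higher IP1 lowers the TR-FRET signal.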
ALOX12 inhib = 12-hLO (ALOX12) enzyme inhibition. purified 12-hLO, xylenol orange hydroperoxide absorbance. Potency, µM (series often up to 57.1 µM), for the others: at the top dose activity change, negative = inhibition, most hits filed as inhibitors. 0.12% of 150,000 active. AID 1452; note: potency is the fitted concentration of half-maximal effect; nearly all actives have a fitted effect of over 55% in size
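Hydroperoxide output read as Fe(III)-xylenol orange absorbance, 573-to-405 nm ratio, after 30 min reaction with 40 uM arachidonic acid. Enzyme: 150 nM purified human 12hLO, 15 min compound preincubation; 25 mM Hepes pH 7.0, room temperature.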
IMPase Li inh = IMPase inhibition in cells with lithium potentiation | CHO-M1 cells, IP1 TR-FRET (IP-One), carbachol + lithium | Potency, µM (top dose mostly 59.4 µM), without a hit: at the highest dose activity, negative = IMPase inhibition, actives largely listed as inhibitors | 0.35% of 210,000 active;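 note: IP1 builds up when IMPase is blocked and the TR-FRET signal falls; potency is the fitted concentration of half-maximal effect; plate controls were basal vehicle for no effect and high inhibitor control for full effect; nearly all actives have a fitted effect of over 50% in size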
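Test compounds were applied to CHO-M1 cells previously cultured for 16–30 h at 2000 per well. A small lithium amount accompanied them; after 30 min at 37C, IP1 was quantified by TR-FRET.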
HPGD inh = inhibitors of human 15-hydroxyprostaglandin dehydrogenase (HPGD); purified HPGD, NADH fluorescence kinetic, PGE2 substrate; Potency, µM, without a hit: top-dose activity change, negative = inhibition, usual class: inhibitors; AID 894; P15428; 4.3% of 150,000 active; active = well fitted inhibition curve with a large enough effect, not every such curve was filed as active; inconclusive = small, poorly fitted or top-dose-only effect, or another doubt; inactive = no such curve, though single readings can be large or run the other way; note: potency is the fitted concentration of half-maximal effect
Target sequence (P15428 whole entry, looked up): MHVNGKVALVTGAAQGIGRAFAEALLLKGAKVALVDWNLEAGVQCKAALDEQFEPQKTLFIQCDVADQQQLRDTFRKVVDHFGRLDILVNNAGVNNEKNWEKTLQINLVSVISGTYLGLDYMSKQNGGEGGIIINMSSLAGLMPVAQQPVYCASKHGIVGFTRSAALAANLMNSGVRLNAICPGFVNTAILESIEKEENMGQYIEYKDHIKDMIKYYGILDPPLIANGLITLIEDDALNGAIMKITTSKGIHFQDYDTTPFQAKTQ
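NADH formation kinetics: reaction with 30 uM PGE2 and 1 mM NAD+ (final), 20 nM enzyme, Tris-HCl pH 8 with Tween 20, after 15 min compound preincubation at room temperature. Fluorescence change, last versus first of five reads.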
The depositor's hits bear a star; ? = inconclusive; . = no result shown; [ ] = another dose, or the depositor's remark. Unless noted, calls come from the whole dose curve; as a rule, active = well fitted curve in the direction sought with a large enough effect; inconclusive = small, poorly fitted or top-dose-only effect, or another doubt; inactive = no such curve, though single readings can be large; an effect the other way counts as inactive or inconclusive. Unless noted, % is set by controls: 0 for no effect and ±100 for the full control effect.

SMILES	ALOX15B inhib	PNC inhibitor	IMPase cell inh	ALOX12 inhib	IMPase Li inh	HPGD inh
O=C(Cn1[nH]c(=O)c2ccccc2c1=O)OCC(=O)N1CCc2ccccc2C1	0%	44	0	1%	-3%[38.3 µM]	-12%
CCC(=O)N=c1sc2c(C)cc(C)cc2n1CC(=O)OC	1%	25	7	-9%	13µM*	?
Nc1nc2ccc([N+](=O)[O-])cc2s1	-16%	.	.	-1%	9%	-14%
O=C(CCNc1ccc(Cl)cc1)c1cccs1	.	?	-20	-1%	3%	-11%
CN1CCN(c2ncc3nc(-c4ccccc4)c(=O)n(CCC#N)c3n2)CC1	6%	.	.	1%	-6%	?
O=C(CSc1nnnn1-c1ccccc1)N1CCc2ccccc2C1	-6%	-25	1	-6%	18%[38.3 µM]	-10%
O=C(O)Cc1nc2nc3c(c(=O)n2[nH]1)CCCC3	1%	-18	3	1%	-6%[38.3 µM]	-16%
COc1ccc(Cc2nn3c(-c4cc(OC)c(OC)c(OC)c4)nnc3s2)cc1	-23%	14	-5	1%	30%[38.3 µM]	22µM*
O=C(O)c1ccc(CSc2nnc(COc3ccc(Cl)cc3Cl)o2)cc1	-9%	46	6	-10%	-25%[38.3 µM]	5µM*
CCn1nc(C)c(NC(=O)/C=C/c2cnn(C)c2)c1C	-5%	-29	0	-4%	12%[38.3 µM]	2%
COCc1nnc(NC(=O)CSc2ccc(C)cc2)s1	-16%	19	-1	-9%	-3%[38.3 µM]	28µM*
CCOC(=O)Cn1c(=S)[nH]c2c(oc3ccc(Cl)cc32)c1=O	-26%	?	?	2%	8.9µM*	1%
Cc1cc(C)nc(SCc2cc(=O)c(OC(=O)c3ccc(Cl)c([N+](=O)[O-])c3)co2)n1	.	16	2	3%	15%	11µM*
COc1ccccc1CN=Cc1[nH]c2ccc(Br)c(Cl)c2c1O	-20%	19	?	-22%	7.1µM*	13µM*
O=C(NCc1cn2ccsc2n1)c1c(F)cccc1Cl	-8%	29	11	2%	22%[38.3 µM]	8.9µM*
O=C(Nc1ccc(Cl)cc1)C1CCC(=O)N1Cc1ccccc1Cl (configuration not stated)	10%	-90*	0	1%	5%[38.3 µM]	-12%
COc1ccccc1C1(CC(=O)N2CCCCC2)CCOC(C(C)C)C1 (configuration not stated)	-2%	-16	-5	0%	-6%[38.3 µM]	25µM*
CCN(CC)C(=O)CSc1nc2ccccc2c(=O)[nH]1	0%	?	-8	3%	25%[38.3 µM]	8.9µM*
S=C(NCc1ccccc1Cl)NC1CCCC1	.	-88*	.	-3%	5%	-26%
CCOc1ccc(/C(O)=C2/C(=O)C(=O)N(CCOCCO)C2c2ccc(F)cc2)cc1 (configuration not stated)	6%	6	?	-4%	11µM*	-12%
CN(C)S(=O)(=O)c1cccc(NC(=S)N/N=C/C(c2ccccc2)c2ccccc2)c1	.	9	.	0%	0%	18µM*
O=C(Nc1ccc(-c2nnc3n2CCCCC3)cc1)c1cc2ccccc2o1	.	-7	.	-1%	-2%	2.2µM*
Cc1ccc(-n2c3nc(=O)[nH]c(=O)c-3cc3cc([N+](=O)[O-])ccc32)cc1C	.	-16	5	0%	15%	32µM*
C=CCn1c(C)cc(C(=O)CSc2nc3ccccc3c(=O)[nH]2)c1C	?	24	14	-3%	?	2.8µM*
CCOc1ccc(/C=N/NC(=O)CN2CCCCCCC2)cc1	.	.	.	.	12%	.
SMILES	ALOX15B inhib	PNC inhibitor	IMPase cell inh	ALOX12 inhib	IMPase Li inh	HPGD inh
COC(=O)CN(n1cnnc1)S(=O)(=O)c1ccccc1Cl	1%	?	-7	11%	26%[38.3 µM]	-10%
Cc1ccccc1-c1ccc2ncnc(NCCN3CCOCC3)c2c1	61%	.	.	.	11%	.
CC1CCCCN1C(=O)CSc1nc2cc3c(cc2c(=O)n1Cc1ccc2c(c1)OCO2)OCO3 (configuration not stated)	-7%	-87*	-10	-3%	37%[38.3 µM]	-27%
O=C(Cc1ccccc1)NNC(=S)Nc1ccccc1	.	.	.	.	4%	.
Cc1ccc(NC(=O)CN(C)C(=O)c2cc3ccccc3o2)cc1	.	.	.	.	-5%	.
O=C(Nc1cccnc1)c1c(F)c(F)c(F)c(F)c1F	-4%	-107*	3	5%	11%[38.3 µM]	-6%
COc1ccc2c(c1OC)C(=O)OC2Nc1nc(-c2ccc(-c3ccccc3)cc2)cs1 (configuration not stated)	.	-123*	.	-2%	-4%	?
Cc1cc(C)c2c(=O)n(CC(=O)N3CCC(Cc4ccccc4)CC3)sc2n1	.	55	0	-16%	4%	4.5µM*
CC(=O)N1CCN(c2ccc(NCc3ccc(C)cc3)cc2)CC1	10µM*	?	6	18µM*	3%[38.3 µM]	0%
O=C(Nc1ccc2c(c1)OCO2)c1ccc2c(c1)OCO2	.	?	.	0%	-4%	-24%
Cc1ccccc1NC(=O)c1c(NC(=O)Cc2ccccc2)sc2c1CCC2	.	.	-2	.	.	.
Cc1ccc(NS(=O)(=O)c2ccc3[nH]c(=O)[nH]c3c2)c(C)c1	.	.	.	.	9%	.
COc1ccc(C(=O)Nc2ccc3c(c2)nc(CN2CCCC2)n3C)cc1	.	.	.	.	14%	.
O=C(Nc1cccc(-c2nc3ncccc3o2)c1)c1sc2ccccc2c1Cl	-11%	-21	-8	-6%	-11%[38.3 µM]	-22%
COc1ccc(CC(=O)Nc2ccc(-c3nnc(-c4ccccc4)o3)cc2)cc1OC	?	-2	-4	6%	13µM*	?
O=C(COc1ccc(Cl)cc1Cl)NC(=S)Nc1ccccc1C(=O)O	.	.	.	.	1%	.
CCOCCCNC(=O)C(C)NS(=O)(=O)c1ccc(C)cc1 (configuration not stated)	-8%	-90*	-9	7%	-2%[38.3 µM]	?
CCN(CC)c1ccc(C(=O)OCC(=O)Nc2ccc3[nH]c(=O)[nH]c3c2)cc1	.	.	.	.	4%	.
N#CC(C#N)=C1C=CC=CN1/C(=C\c1ccco1)C(=O)c1ccc(Cl)cc1	.	?	4	2%	22%	20µM*
CC1CCCC(NC(=O)COC(=O)CN2C(=O)C3CCCCC3C2=O)C1C (configuration not stated)	.	14	-10	2%	-4%	-18%
